Each structure is given as a SMILES string. The list shows a part of the results. Records with an inconclusive call do not appear. The source made the active and inactive calls. Calls follow the shape of the dose curve; as a rule, active = well fitted inhibition curve with a large enough effect; inconclusive = small, poorly fitted or top-dose-only effect; inactive = no such curve, though single readings can be large or run the other way.

The assay in a line: High Content Assay for Compounds that inhibit the Assembly of the Perinucleolar Compartment: Confirmation of PNC Inhibition. To be noted: PC3M PTB-GFP, PNC prevalence imaging, 16 h; series mostly up to 46.1 µM. The text has this: High Content Assay for Compounds that inhibit the Assembly of the Perinucleolar Compartment NIH Chemical Genomics Center [NCGC] NIH Molecular Libraries Probe Centers Network [MLPCN] MLPCN Grant: MH082371-01A2 Assay Submitter (PI): Sui Huang, Northwestern University, Feinberg School of Medicine, Cell and Molecular Biology, Chicago, Illinois. The perinucleolar compartment (PNC) is a non-membrane-bound nuclear subdomain that is associated with but structurally distinct from the nucleolus. The PNC is a heritable trait, in which the number of PNCs per cell in daughter cells often mimics that of their mother cells. The PNC is heterogeneous in shape, is stable through interphase, disassembles during mitosis, and reassembles in early G1. The PNC is concentrated with newly synthesized RNA polymerase III (pol III) RNAs (MRP RNA, RNAse P H1 RNA, hY RNAs[hY1, 2, 5], Alu RNA, and SRP [7SL] RNA) and RNA binding proteins (nucleolin, PTB, CUG-BP, KSRP, Raver1, Raver2, and Rod). […] Extensive in vitro studies have shown that the PNC is unique to tumor cells and preferentially forms in tumor cells derived from solid tissues. Examination of cancer cell lines from various origins and malignant capacities has shown that PNC prevalence correlates with the malignancy of tumors and has the potential to be developed as a pan-cancer prognostic marker. […] Although the PNC is associated with a DNA locus and a handful of components have been identified, much remains to be investigated regarding the structure and function of the PNC and its mechanistic link to cancer. We have previously shown that PNC prevalence reduction is a valid strategy to identify compounds that can be used to study the structure and function of the PNC. It is necessary, however, to create a screening platform that is able to test a large number of compounds in an automated fashion. Here we report the development and robustness of an automated whole-cell phenotypic image-based screening assay that is capable of identifying such compounds. Compounds active in the primary screen were then re-screened in concentration-response to confirm activity.
PNC High Content Imaging Assay Procedure: 1. Cells at a density of 75-90% confluency in T175 flasks were harvested using 7 ml TrypLE Express cell dissociation reagent. After dissociation (5 minutes room temperature incubation) 10 ml of complete media was added to the TrypLE/cell suspension. The liquid was transferred to a 50 ml Conical tube and cells were pelleted at 1000 RPM for 5 min. Supernatant was removed and cells were resuspended to a final density of 150-200 cells/ul in complete media. 2. Cells were plated in 5 ul volume (750-1000 cells/well) into 1536 well Black uclear Aurora Low Base plates and allowed to recover and adhere at 37 C in a humidified 5% CO2 incubator for 4 hours. 3. After 4 hour incubation, compound libraries (23 nl of […] in columns 5-48) were transferred to the plates in duplicate using a 1536 well pintool. Camptothecin positive control (59 uM final) was added to column 2 and 1:3 dilutions of camptothecin was added to column 3. DMSO negative controls were present in columns 1 and 4. 4. After a 16 hour incubation in the 37 C incubator, cells were fixed by the addition of 4 ul of 6% EM grade paraformaldehyde (containing 0.1% triton X 100) directly to the cells. The plates were incubated at room temperature for 20 minutes. […]
For `COC(=O)C1=C(C)N(c2ccc(Br)cc2)C(=O)/C1=C\c1ccco1`, the Potency entry was “inactive”. As to `Cn1c2ccccc2c(=O)c2c(=O)n(Cc3ccco3)c(COc3ccccc3)nc21`, the Potency is 11.2 µM (active). `CCOC(=O)c1c(-c2cccc(C)c2)csc1NC(=O)c1c(-c2ccccc2)noc1C`: the Potency is 2.51 µM (active). Turning to `COC(=O)c1ccc(CSc2ccccc2C)o1`, the Potency result is “inactive”.

Consider `N=c1c2c(-c3ccccc3)c(-c3ccccc3)n(Cc3ccccc3)c2ncn1CCCO`, for which the Potency was 4.47 µM (active).
